Out of some 2,400 compounds screened, about 40 (2%) were called active. Another 1% or so got no clear call; they are omitted.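 How the source made its calls: active means inhibition at or above 60%; inconclusive means inhibition from 0% up to below 60%; inactive means no inhibition observed.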 Many of the other results were omitted from the sample, so actives are more common in it than they were.

This assay is described as follows: qHTS Assay for Small Molecule Inhibitors of Mitochondrial Division or Activators of Mitochondrial Fusion: Hit Validation in Malachite Green Assay.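 On inhibition: plate controls were DMSO wells with GTPase for no effect and protein-free buffer wells for full effect.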 As to conditions: purified GTPase, malachite green phosphate release, A650; stronger effect = higher value. From the text: The budding yeast S. cerevisiae is a powerful system to study mitochondrial fusion. Unlike other organisms, yeast cells without functional mitochondrial DNA (mtDNA) can be propagated and studied as long as they maintain a mitochondrial compartment and are provided with a fermentable carbon source. When mitochondrial fusion is blocked in yeast, mitochondrial tubules rapidly fragment and division continues unopposed. Under conditions where fusion is compromised in mammalian cells, nearly identical changes in mitochondrial structure have been observed. Thus, these findings indicate that steady state mitochondrial structure in cells is a characteristic and specific indicator of fusion activity. Mounting evidence has pointed to a connection between mitochondrial dynamics and apoptosis in mammalian cells. These studies indicate that in mammalian cells mitochondrial dynamics are more integrated into cellular processes than in yeast cells and have evolved not only to distribute the organelle but also to aid in the regulation of cellular homeostasis. Mitochondrial fusion proteins attenuate apoptosis by inhibiting the release of cytochrome c from mitochondria, in part by controlling cristae structures. Thus, small molecules that inhibit mitochondrial fusion may promote apoptosis and potentially act as novel chemotherapeutics and stimulation of apoptosis has become an attractive target of anti-cancer therapies. To identify inhibitors of mitochondrial division, we exploit the growth phenotypes of mitochondrial fusion-defective mutants. The temperature sensitive fusion alleles, such as fzo1-1 and mgm1-5, cause mitochondrial membranes to fragment in cells under non-permissive conditions and cells lose mtDNA, and are unable to grow in the presence of non-fermentable carbon source glycerol. Inhibiting mitochondrial division rescues growth. The hits were tested by the assay provider in a malachite green assay. NIH Chemical Genomics Center [NCGC] NIH Molecular Libraries Probe Production Centers Network [MLPCN] MLPCN Grant: MH081279 Assay Submitter (PI): Jodi M. Nunnari
Malachite Green Reagent Malachite Green carbinol base- Aldrich 229105 Ammonium molybdate - Sigma A7302 For 100 mL Malachite Green reagent in 1N HCl 16 mL conc. HCL + 32 mL H20 = 48 mL 4N HCl 34 mg malachite green base into 40 mL 1N HCl (10 mL 4N HCl + 30 mL H20) 1 g ammonium molybdate in 15 mL 4N HCl Mix Solutions together. Bring up to […] with H2O. Filter using a 0.2 um tissue culture filter unit (has plastic bottle attached) store at 4 masculine C. (Avoid Glassware/Plastics washed in detergent. Mix solutions in 50 mL conical vials.) For 20 uL reaction volume 1.0 uL Test Drug or DMSO: Added first to each well […]: 25 mM Hepes/Pipes pH 7.0 (H/P) 2.0 uL: 50 mM MgCl2 (final 5mM) 2.32 uL: 1 M NaCl (with contributing protein salt, Final = 150mM) 13.4 uL per reaction. Can be mixed in larger volume (Mini Master Mix) 1.6 uL: Protein 7.5 uM or Protein Freezing Buffer. (Final = 0.6uM) After Protein Added to mini Master Mix, 15ul Total Master Mix added to each well with drug. 4 uL: 500 uM GTP (Final = 100uM), Dilute with 25 mM H/P, store on ice. 20 uL Total Volume Make Master Mix: (Calculate desired reactions and add a few for multi-channel pipetting volume). Multiply the number of desired reactions by 13.4 uL for total Mini Master volume. Multiply the number of desired reactions by 1.6 uL for total Protein volume. Mix, and keep on ice until added to wells. Add 15 uL of Master Mix to each reaction well, incubate with drug for 10 min. For Positive (No Drug) controls add 15 uL Master Mix to wells with only 1 uL DMSO. Make PFB (Protein Freezing Buffer) (no Protein) Master Mix. Multiply the number of desired reactions by 13.4 uL for total Mini Master volume. Multiply the number of desired reactions by 1.6 uL for total PFB volume. Mix, and keep on ice until added to wells Add 10 uL of PFBMaster Mix to each Phosphate Standards well, and 15 uL to each negative control well with DMSO. […]
Background: qHTS replaces the single test concentration by a dilution series.
What is called inhibition is the relative decrease from the control value, in per cent. With `CCNC(=O)c1ccccc1CCc1ccccc1`, the inhibition entry was “inactive”.
Regarding `N#Cc1c(NC(=O)C2CC2)sc2c1CCCCC2`, the inhibition entry is “inactive”.
Under `CCN(CC)c1ccc(/C=N/NC(=O)c2ccc([N+](=O)[O-])cc2)cc1` stands “inactive”.
Under `CC(C)n1c(C(=O)OCC(=O)NCc2ccc3c(c2)OCO3)cc2sccc21` stands “inactive”; under `Cc1nc(CS(=O)(=O)c2ccc(Cl)cc2)cc(Sc2ccccc2Cl)n1`, “inactive”; under `Cc1ccc(C)c(N2CCN(C(=O)c3csc4ccccc34)CC2)c1`, “inactive”.
The result for `Cc1ccc2c(=O)cc(C(=O)NCc3ccccc3)oc2c1C` reads “inactive”; that for `CCOC(=O)c1cccc(-c2c(-c3ccccc3)ncc3cc(OC)c(OC)cc23)c1`, “inactive”; that for `COc1cccc(COc2ccc3ccc(=O)oc3c2)c1`, “inactive”.
On to `O=C(Oc1c(Cl)cc(Cl)c2cccnc12)c1ccco1`, for which the inhibition is 67.8% (active).
For `C=CCc1cc2c(oc(=O)c3ccccc32)c(C)c1O`, the inhibition result is “inactive”.
The result for `O=[N+]([O-])c1ccc(S(=O)(=O)N2CCN(C3CCN(Cc4ccccc4)CC3)CC2)cc1` reads “inactive”.
Turning to `COc1ccc(C(=O)CSc2ccc(-c3ccc(C)cc3)nn2)cc1`, the inhibition result was “inactive”.
`O=[N+]([O-])c1ccc(O)c(P(=O)(c2ccccc2)c2ccccc2)c1`: the inhibition entry is “inactive”.
The result for `O=C(Nc1ccc(N2CCOCC2)c(S(=O)(=O)Nc2ccccc2Cl)c1)c1ccccc1` reads “inactive”; that for `COc1ccc(C(=O)Nc2cc3c(cc2N2CCCCC2)n(C)c(=O)n3C)cc1OC`, “inactive”; that for `O=C(Nc1ccc(O)c2c(=O)cc(-c3cccc(Cl)c3)oc12)c1ccccc1Cl`, “inactive”.
Under `CC(=O)Nc1cccc(C(=O)/C=C/c2ccc(Br)cc2)c1` stands “inactive”; under `COc1ccc(-c2nn(-c3ccccc3)cc2/C=N/Nc2ccc3ccccc3n2)cc1OC`, “inactive”.
Consider `c1ccc(C(c2ccccc2)N2CCN(Cc3nnnn3C3CCCC3)CC2)cc1`, for which the inhibition entry was “inactive”.
`CC(Oc1cccc(Cl)c1)C(=O)Nc1nc(-c2ccccn2)cs1` (stereo not drawn): the inhibition is 68.3% (active).
For `CC1=C(C)CC(C(=O)NNC(=O)c2csc3c2CCC(C(C)(C)C)C3)C(C(=O)O)C1` (stereo not drawn), the inhibition result is “inactive”.
Take `CCCCCn1c(SCCC(C)C)nc2c1c(=O)[nH]c(=O)n2C`: the inhibition was 96.1% (active).
As to `CCOC(=O)c1c(NC(=O)COc2ccccc2F)sc2c1CC(C)(C)NC2(C)C`, the inhibition entry was “inactive”.
Regarding `N/C(=N\OC(=O)c1ccccc1Cl)c1ccc(Cl)cc1`, the inhibition result was “inactive”.
Take `CCOC(=O)c1c(NC(=O)COC(=O)Cn2cnc3ccccc32)sc2c1CCC(C)C2` (stereo not drawn): the inhibition result was “inactive”.
The result for `O=C(NCc1ccc2c(c1)OCO2)c1ccc(CSCc2ccc(Cl)cc2)o1` reads “inactive”; that for `Cc1cc2c(cc1C)CSC(c1ccccc1O)SC2`, “inactive”; that for `CCCc1c(C)nc2ccccc2c1SCCC#N`, 84.5% (active).
Under `O=C(Nc1ccc(Cl)c(-c2nc3ccccc3[nH]2)c1)c1ccc2c(c1)OCO2` stands “inactive”; under `O=c1c2ccccc2nc(/C=C/c2cccnc2)n1Cc1ccccc1`, “inactive”; under `O=C(Nc1ccccc1N1CCCC1)c1ccc2ccccc2c1`, “inactive”.
Under `CC(C)n1c(O)c(N=NC(=O)C2COc3ccccc3O2)c2ccccc21` (stereo not drawn) stands “inactive”.
Take `COc1cccc(C2=CC(=O)C[C@H](c3ccc(Cl)cc3)C2)c1`: the inhibition entry is “inactive”.
On to `CCN(CC)C(=O)CSc1nc2cc3c(cc2c(=O)n1CCCCCC(=O)NCc1ccc(OC)cc1)OCO3`, for which the inhibition result was “inactive”.
The result for `Cc1ccc(C)c(N2CCN(C(=O)CCCn3c(=O)c4cccn4c4cccnc43)CC2)c1` reads “inactive”; that for `Cc1ccc(SCCNS(=O)(=O)c2ccc3c(c2)OCCO3)cc1`, “inactive”; that for `Cc1cc2nc3s/c(=C/c4ccc(-c5ccccc5C(=O)O)o4)c(=O)n3c2cc1C`, 66.8% (active).
Take `O=C(Nc1cccc(-c2nc3ccccc3s2)c1)c1cccs1`: the inhibition result is “inactive”.
With `CCOc1ccc(CN(C(=O)c2cc3ccccc3oc2=O)C2CC2)cc1`, the inhibition result is “inactive”.
Under `CCOC(=O)c1sc(NC(=O)c2ccco2)c(C#N)c1C` stands “inactive”; under `COc1ccc(C(=O)Nc2nc(-c3cccs3)cs2)cc1`, “inactive”.
The result for `Cc1occc1C(=O)NC1CCCCCCC1` reads “inactive”; that for `O=C(COc1ccc(F)cc1Br)Nc1ccccc1N1CCOCC1`, “inactive”.
Under `CCCCSc1nnc(-c2ccc(C)cc2)c2ccccc12` stands “inactive”; under `CCNC(=O)C(=O)N/N=C/c1cc([N+](=O)[O-])ccc1O`, 78.8% (active); under `COC(=O)[C@@]12CCCCN1[C@H](c1ccc(-c3ccc(OC)cc3)c(OC)c1)[C@@H]1C(=O)N(C)C(=O)[C@@H]12`, “inactive”.
For the compound `O=C(/C=C/c1cccs1)N1CCC2(CC1)Oc1ccc(Cl)cc1C(=O)C21CC(c2cccnc2)=NO1` (stereo not drawn), the inhibition result was “inactive”.
Under `Cc1ccc(C(=O)c2c(NC(=O)c3ccccc3C)sc(C)c2C)cc1` stands “inactive”; under `O=C(c1cn(Cc2ccccc2)nc1-c1ccc(Cl)cc1)N1CCN(c2ccccn2)CC1`, “inactive”; under `CCOC(=O)c1n[nH]n2c1nc(=O)c1ccccc12`, “inactive”.
Under `O=c1oc2cc(O)c(Cl)cc2c2ccccc12` stands “inactive”.
The result for `O=C(NCc1ccc2c(c1)OCO2)c1ccc(-c2ccc(Cl)cc2)o1` reads “inactive”.

For the origin of these results see PubChem BioAssay AID602289 (National Center for Advancing Translational Sciences (NCATS), 2012).
